According to PubChem BioAssay (Tox21):
A number with no mark means an inactive call. Results filed as inconclusive are left out. Where a call stands in place of a potency, no number is given. Activity calls are given as the source filed them. Unless noted, calls follow the shape of the full dose curve.

Tests used:
[1] = Caspase-3/7 induction in HepG2 cells by small molecules, qHTS assay (AID 1346978; active = well fitted curve in the direction sought with a large enough effect in the repeat runs; an effect the other way counts as inactive or inconclusive; also: nearly all actives have a fitted effect of over 15% in size)
In short: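 Caspase-3/7 induction was measured by Caspase-Glo 3/7 luminescence (30 min, room temperature) after a 17 hr compound exposure of wild-type HepG2 cells seeded at 2,000 per well and pre-incubated 5 hr.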

[2] = target: Acetylcholinesterase (Homo sapiens) (UniProt P22303); experiment: Acetylcholinesterase (AChE) small molecule antagonists: colormetric cell-based qHTS assay (AID 1347395); also: nearly all actives have a fitted effect of over 30% in size; also: potency is read from the fitted curve at half-maximal effect
Chain of Acetylcholinesterase (Homo sapiens) (P22303 whole entry, looked up): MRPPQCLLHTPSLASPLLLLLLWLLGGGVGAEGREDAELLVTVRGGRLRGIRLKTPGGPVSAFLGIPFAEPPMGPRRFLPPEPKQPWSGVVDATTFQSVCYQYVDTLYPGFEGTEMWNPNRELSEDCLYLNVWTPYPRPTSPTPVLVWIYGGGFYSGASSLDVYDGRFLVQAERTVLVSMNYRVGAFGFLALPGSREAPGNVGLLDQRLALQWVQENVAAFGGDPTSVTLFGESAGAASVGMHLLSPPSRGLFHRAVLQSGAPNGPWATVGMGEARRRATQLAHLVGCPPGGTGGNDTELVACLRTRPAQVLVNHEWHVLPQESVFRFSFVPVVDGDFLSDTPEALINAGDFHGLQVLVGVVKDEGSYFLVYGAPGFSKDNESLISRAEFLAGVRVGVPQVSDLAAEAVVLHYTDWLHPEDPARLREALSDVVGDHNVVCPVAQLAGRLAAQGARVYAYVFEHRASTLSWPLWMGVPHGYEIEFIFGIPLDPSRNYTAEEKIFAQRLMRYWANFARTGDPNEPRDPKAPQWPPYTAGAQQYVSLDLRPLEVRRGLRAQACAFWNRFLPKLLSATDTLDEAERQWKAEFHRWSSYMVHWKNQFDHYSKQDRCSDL
In short: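 Quantitative HTS in attached SH-SY5Y cells: 30 min compound exposure, then 90 min with acetylthiocholine and DTNB at 37 C; colour from thiocholine reports AChE activity.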

[3] = target: Acetylcholinesterase (Homo sapiens) (UniProt P22303); experiment: Acetylcholinesterase (AChE) small molecule antagonists: enzyme-based qHTS assay (AID 1347397); settings: Potency: AChE enzyme activity inhibition; outcome: AChE enzyme activity inhibition; also: nearly all actives have a fitted effect of over 55% in size
In short: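 Colorimetric DTNB readout of acetylthiocholine hydrolysis, 10 min at room temperature, after 30 min room-temperature exposure of 50 mU/mL recombinant human enzyme to compound; DMSO vehicle control.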

[4] = target: Acetylcholinesterase (Homo sapiens) (UniProt P22303); experiment: Acetylcholinesterase (AChE) small molecule antagonists: fluorescence cell-based qHTS assay (AID 1347398); settings: Potency: AChE activity; outcome: AChE activity; also: nearly all actives have a fitted effect of over 50% in size
In short: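 Cellular AChE activity read as thiocholine from acetylthiocholine hydrolysis, detected by Thiolite Green fluorescence at 490/520 nm after 40 min at room temperature. Compounds were pre-incubated 30 min at 37 C on adherent SH-SY5Y cells.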

[5] = target: Acetylcholinesterase (Homo sapiens) (UniProt P22303); experiment: Acetylcholinesterase (AChE) small molecule antagonists: enzyme-based qHTS assay with human liver microsomes (AID 1347399); settings: Potency: qHTS inhibition; outcome: qHTS inhibition; also: nearly all actives have a fitted effect of over 60% in size
In short: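 Recombinant human AChE (50 mU/mL in the enzyme mix) and human liver microsomes (0.25 mg/mL final) were preincubated with compound and NADPH (0.25 mg/mL final) for 30 min at 37 C. Acetylthiocholine/DTNB was then added; thiocholine was read colorimetrically after 10 min at room temperature.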

[6] = target: Glucocorticoid receptor (Homo sapiens) (UniProt P04150); experiment: qHTS assay to identify small molecule antagonists of the glucocorticoid receptor (GR) signaling pathway (AID 720692; active = well fitted inhibition curve with a large enough effect in the signal ratio in the repeat runs, not every such curve was filed as active; the % refers to the signal ratio; also: potency is read from the fitted curve at half-maximal effect)
Chain of Glucocorticoid receptor (Homo sapiens) (P04150 whole entry, looked up): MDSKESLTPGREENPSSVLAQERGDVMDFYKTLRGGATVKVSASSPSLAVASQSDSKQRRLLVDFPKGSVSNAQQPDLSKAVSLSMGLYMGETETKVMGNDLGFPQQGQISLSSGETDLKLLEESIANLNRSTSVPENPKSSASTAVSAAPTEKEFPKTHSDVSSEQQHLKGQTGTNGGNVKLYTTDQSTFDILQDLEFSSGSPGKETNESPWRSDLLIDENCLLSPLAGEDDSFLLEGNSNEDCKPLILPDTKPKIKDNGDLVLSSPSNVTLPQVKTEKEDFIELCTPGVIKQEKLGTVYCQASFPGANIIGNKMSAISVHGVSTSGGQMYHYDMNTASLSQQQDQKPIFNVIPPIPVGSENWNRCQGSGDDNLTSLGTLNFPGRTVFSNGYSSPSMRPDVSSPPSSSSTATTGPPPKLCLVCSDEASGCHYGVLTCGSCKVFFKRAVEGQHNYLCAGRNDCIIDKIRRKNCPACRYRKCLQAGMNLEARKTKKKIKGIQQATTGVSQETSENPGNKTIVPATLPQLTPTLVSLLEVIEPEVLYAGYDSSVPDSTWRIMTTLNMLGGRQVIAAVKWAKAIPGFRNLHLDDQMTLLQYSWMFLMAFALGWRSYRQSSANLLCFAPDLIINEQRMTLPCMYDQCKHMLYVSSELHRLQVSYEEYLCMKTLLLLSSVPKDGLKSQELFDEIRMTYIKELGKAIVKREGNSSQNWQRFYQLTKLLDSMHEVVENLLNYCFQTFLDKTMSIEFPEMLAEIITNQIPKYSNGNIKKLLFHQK
In short: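 Quantitative HTS in antagonist format: HeLa cells expressing endogenous GR and a stably integrated GRE-bla reporter, stimulated with 5 nM dexamethasone (final) alongside test compounds for 18 h.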

[7] = target: Nuclear receptor subfamily 1 group I member 2 (Homo sapiens) (UniProt O75469); experiment: CYP3A4 induction through human pregnane X receptor (PXR) by small molecules, qHTS assay (AID 1346984; active = well fitted curve in the direction sought with a large enough effect in the repeat runs; an effect the other way counts as inactive or inconclusive; also: nearly all actives have a fitted effect of over 40% in size; also: potency is read from the fitted curve at half-maximal effect)
In short: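 Induction measured in HepG2-based DPX-2 cells co-expressing human PXR and a CYP3A4 promoter-driven luciferase. After a 24-hour compound exposure, cells received CYP3A4 luciferin substrate at 3uM final for 3 hours, and light output was then recorded.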

[8] = qHTS assay for small molecule activators of the heat shock response signaling pathway (AID 743210; active = well fitted activation curve with a large enough effect in the signal ratio in the repeat runs, with a control signal flat, not every such curve was filed as active; the % refers to the signal ratio; also: series mostly up to about 63 µM)
In short: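 Compound exposure lasted 5 h at 37 C in HeLa cells carrying a heat-shock-element-driven beta-lactamase reporter. Read-out: fluorescence intensity after 2.5 h room-temperature loading with LiveBLAzer B/G FRET substrate.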

[9] = target: Androgen receptor (Homo sapiens) (UniProt P10275); experiment: qHTS assay to identify small molecule agonists of the androgen receptor (AR) signaling pathway using the MDA cell line (AID 743040; active = well fitted curve in the direction sought with a large enough effect in the repeat runs; an effect the other way counts as inactive or inconclusive; also: nearly all actives have a fitted effect of over 20% in size)
Chain of Androgen receptor (Homo sapiens) (P10275 whole entry, looked up): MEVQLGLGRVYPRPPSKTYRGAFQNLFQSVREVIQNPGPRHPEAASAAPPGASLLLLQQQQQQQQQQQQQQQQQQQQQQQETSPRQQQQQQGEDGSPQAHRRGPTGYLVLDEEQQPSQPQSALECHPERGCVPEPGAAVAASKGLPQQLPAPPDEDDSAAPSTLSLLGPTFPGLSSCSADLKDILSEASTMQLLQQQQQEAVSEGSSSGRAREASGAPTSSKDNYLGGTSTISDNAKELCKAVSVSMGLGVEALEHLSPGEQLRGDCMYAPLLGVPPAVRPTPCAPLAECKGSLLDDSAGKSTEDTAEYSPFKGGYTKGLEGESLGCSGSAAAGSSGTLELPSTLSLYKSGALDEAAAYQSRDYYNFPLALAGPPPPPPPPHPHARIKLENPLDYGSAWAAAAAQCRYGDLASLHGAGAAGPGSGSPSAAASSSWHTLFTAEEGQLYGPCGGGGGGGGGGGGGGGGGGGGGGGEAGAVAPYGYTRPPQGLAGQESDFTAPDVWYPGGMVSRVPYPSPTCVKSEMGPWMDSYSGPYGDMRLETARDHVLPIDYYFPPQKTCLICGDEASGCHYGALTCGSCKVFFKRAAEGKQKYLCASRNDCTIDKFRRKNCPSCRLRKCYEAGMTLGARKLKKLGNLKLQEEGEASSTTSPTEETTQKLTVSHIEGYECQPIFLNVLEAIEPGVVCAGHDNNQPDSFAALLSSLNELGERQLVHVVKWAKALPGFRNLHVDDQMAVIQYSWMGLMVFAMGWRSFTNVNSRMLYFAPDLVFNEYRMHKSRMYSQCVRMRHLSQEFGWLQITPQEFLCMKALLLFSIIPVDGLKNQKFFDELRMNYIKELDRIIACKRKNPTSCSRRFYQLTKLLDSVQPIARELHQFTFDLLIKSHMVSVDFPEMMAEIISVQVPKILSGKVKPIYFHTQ
In short: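 Luciferase agonist assay: 16 h compound exposure at 37C without CO2 in MDA-kb2 AR-luc cells, whose MMTV promoter responds to both AR and GR. Luminescence measured after 30 min room-temperature incubation with ONE-Glo.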

[10] = target: Nuclear receptor subfamily 1 group I member 2 (Rattus norvegicus) (UniProt Q9R1A7); experiment: Rat pregnane X receptor (rPXR) activation by small molecules, qHTS assay (AID 1346983; active = well fitted curve in the direction sought with a large enough effect in the repeat runs; an effect the other way counts as inactive or inconclusive; also: nearly all actives have a fitted effect of over 20% in size); settings: rPXR luciferase reporter cells, One-Glo luminescence, 24 h; max activation: active compounds read high
Chain of Nuclear receptor subfamily 1 group I member 2 (Rattus norvegicus) (Q9R1A7 whole entry, looked up): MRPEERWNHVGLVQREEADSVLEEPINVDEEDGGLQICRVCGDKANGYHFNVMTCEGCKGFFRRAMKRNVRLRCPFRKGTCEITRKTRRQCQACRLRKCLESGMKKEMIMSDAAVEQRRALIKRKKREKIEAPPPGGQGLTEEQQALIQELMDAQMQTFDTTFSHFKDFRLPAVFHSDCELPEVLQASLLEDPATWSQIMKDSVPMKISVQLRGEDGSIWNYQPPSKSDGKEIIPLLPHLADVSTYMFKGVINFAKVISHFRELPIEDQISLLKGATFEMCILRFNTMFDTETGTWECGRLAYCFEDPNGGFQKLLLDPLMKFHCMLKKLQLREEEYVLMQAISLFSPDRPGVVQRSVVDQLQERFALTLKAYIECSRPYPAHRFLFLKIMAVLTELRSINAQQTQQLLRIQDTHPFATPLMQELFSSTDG
In short: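 Luminescent readout (One-Glo luciferase, 30 min room temperature) followed 24 hr compound treatment at 37 C of rPXR cells plated 2,000 per well and preincubated 5hr; qHTS format with compounds delivered in DMSO.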

[11] = target: Nuclear receptor subfamily 1 group I member 2 (Homo sapiens) (UniProt O75469); experiment: Human pregnane X receptor (PXR) activation by small molecules, qHTS assay (AID 1346985; active = well fitted curve in the direction sought with a large enough effect in the repeat runs; an effect the other way counts as inactive or inconclusive; also: nearly all actives have a fitted effect of over 40% in size; also: potency is read from the fitted curve at half-maximal effect)
In short: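 DPX-2 cells (HepG2 co-transfected with a PXR response element and a CYP3A4-promoter luciferase construct) were seeded at 2,000 per well, rested 5 hr at 37C, then exposed to DMSO-dissolved compounds for 24 hr. Activation was read as luciferase luminescence.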

[12] = target: Peroxisome proliferator-activated receptor delta (Homo sapiens) (UniProt Q03181); experiment: qHTS assay to identify small molecule agonists of the peroxisome proliferator-activated receptor delta (PPARd) signaling pathway (AID 743212);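 also: HEK293H cells with PPARd UAS beta-lactamase reporter GeneBLAzer system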
Chain of Peroxisome proliferator-activated receptor delta (Homo sapiens) (Q03181 whole entry, looked up): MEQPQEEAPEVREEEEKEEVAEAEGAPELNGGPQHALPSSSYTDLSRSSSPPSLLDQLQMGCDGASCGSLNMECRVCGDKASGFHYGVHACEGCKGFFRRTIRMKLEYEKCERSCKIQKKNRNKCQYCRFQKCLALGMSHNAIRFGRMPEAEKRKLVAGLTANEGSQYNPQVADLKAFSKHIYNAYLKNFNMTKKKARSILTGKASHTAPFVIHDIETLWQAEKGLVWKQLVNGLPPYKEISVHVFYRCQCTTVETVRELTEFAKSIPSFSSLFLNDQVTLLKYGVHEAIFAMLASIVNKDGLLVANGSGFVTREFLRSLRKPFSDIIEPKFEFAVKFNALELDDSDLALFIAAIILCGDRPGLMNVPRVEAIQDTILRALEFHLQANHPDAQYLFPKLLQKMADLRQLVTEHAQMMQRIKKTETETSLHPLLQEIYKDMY
In short: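 Beta-lactamase reporter readout: a ratiometric FRET signal from the LiveBLAzer substrate after 2 h at room temperature. Compound exposure at 37 °C in PPARδ-bla HEK293H cells driven by an upstream activator sequence.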

[13] = target: Androgen receptor (Homo sapiens) (UniProt P10275); experiment: qHTS assay to identify small molecule agonists of the androgen receptor (AR) signaling pathway in the presence of an antagonist (AID 1259381); also: nearly all actives have a fitted effect of over 15% in size
In short: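 Reporter-gene luminescence from MDA-kb2 cells exposed 16hr at 37C (0% CO2) to 15-point compound titrations with 3.0uM final nilutamide as AR antagonist.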

Which Potency [1] does the source give for `Clc1cc(Cl)c(-c2c(Cl)c(Cl)cc(Cl)c2Cl)cc1Cl` here?
Its Potency is “inactive”.

And the Potency [2]?
Its Potency is “inactive”.

What about the Potency [3] of the same compound?
The Potency was “inactive”.

What about the Potency [4] of the same compound?
Its Potency is “inactive”.

And the Potency [5]?
The Potency was “inactive”.

For `O=C(Cl)c1cccc(C(=O)Cl)c1`, which Potency [1] is on record?
Its Potency is “inactive”.

And the Potency [2]?
The Potency was “inactive”.

And the Potency [3]?
The Potency was “inactive”.

What about the Potency [4] of the same compound?
The Potency was “inactive”.

And the Potency [5]?
Its Potency is “inactive”.

With `C[C@]12CC[C@H]3[C@@H](CCC4=CC(=O)CC[C@@]43C)[C@@H]1CC[C@H]2O` as the compound, how does the Potency [6] read?
Its Potency is 4.25 µM (active).

What about the Potency [7] of the same compound?
The Potency was “inactive”.

Which Potency [6] does the source give for `C[N+](C)(C)CCCCCCCCCC[N+](C)(C)C` here?
Its Potency is “inactive”.

And the Potency [8]?
The Potency was “inactive”.

And the Potency [1]?
Its Potency is “inactive”.

And the Potency [2]?
Its Potency is 15.5 µM (active).

What about the Potency [5] of the same compound?
The Potency was “inactive”.

With `O=c1c2ccccc2[se]n1-c1ccccc1` as the compound, how does the Potency [9] read?
Its Potency is “inactive”.

Which results are given for `C[C@H]1CC[C@]2(NC1)O[C@H]1C[C@H]3[C@@H]4CC[C@H]5C[C@@H](O)CC[C@]5(C)[C@H]4CC[C@]3(C)[C@H]1[C@@H]2C`?
max activation [10]: 11.8%; Potency [7]: inactive

With `CCN(CC)/[N+]([O-])=N/O` as the compound, how does the Potency [6] read?
The Potency was “inactive”.

Which Potency [1] does the source give for `Clc1ccc(Cl)c(Cl)c1Cl` here?
Its Potency is “inactive”.

And the Potency [2]?
Its Potency is “inactive”.

And the Potency [3]?
Its Potency is “inactive”.

What about the Potency [4] of the same compound?
The Potency was “inactive”.

And the Potency [5]?
Its Potency is “inactive”.

Which Potency [8] does the source give for `Brc1ccc(Oc2ccc(Br)cc2)cc1` here?
The Potency was “inactive”.

And the Potency [1]?
Its Potency is “inactive”.

And the Potency [2]?
Its Potency is “inactive”.

And the Potency [3]?
Its Potency is “inactive”.

What about the Potency [4] of the same compound?
The Potency was “inactive”.

And the Potency [5]?
The Potency was “inactive”.

For `F/C(COc1ccc2c(c1)[nH]c1ccccc12)=C1/CN2CCC1CC2`, which Potency [7] is on record?
Its Potency is “inactive”.

What about the Potency [11] of the same compound?
The Potency was 22.4 µM (active).

With `CN1[C@@H]2CC[C@H]1CC(OC(=O)C(CO)c1ccccc1)C2` (stereo partly specified) as the compound, how does the Potency [1] read?
The Potency was “inactive”.

With `Cc1c(N)cccc1N` as the compound, how does the Potency [1] read?
The Potency was “inactive”.

And the Potency [2]?
Its Potency is “inactive”.

What about the Potency [4] of the same compound?
Its Potency is “inactive”.

What about the Potency [5] of the same compound?
The Potency was “inactive”.

Which max activation [10] does the source give for `CC(C)[C@@]1(NC(=O)[C@@H]2C[C@@H]3c4cccc5[nH]cc(c45)C[C@H]3N(C)C2)O[C@@]2(O)[C@@H]3CCCN3C(=O)[C@H](Cc3ccccc3)N2C1=O` here?
The max activation was -8.17%.

Which Potency [1] does the source give for `Clc1cc(Cl)c(Cl)cc1Cl` here?
Its Potency is “inactive”.

What about the Potency [2] of the same compound?
Its Potency is “inactive”.

And the Potency [3]?
The Potency was “inactive”.

What about the Potency [4] of the same compound?
The Potency was “inactive”.

And the Potency [5]?
Its Potency is “inactive”.

With `CN1[C@@H]2CC[C@H]1CC(OC1c3ccccc3CCc3ccccc31)C2` (stereo partly specified) as the compound, how does the Potency [6] read?
The Potency was “inactive”.

What about the max activation [10] of the same compound?
The max activation was -2.13%.

What about the Potency [7] of the same compound?
Its Potency is “inactive”.

And the Potency [11]?
Its Potency is “inactive”.

With `C=CCOc1c(Br)cc(C(C)(C)c2cc(Br)c(OCC=C)c(Br)c2)cc1Br` as the compound, how does the Potency [6] read?
Its Potency is “inactive”.

What about the outcome [12] of the same compound?
Its outcome is “inactive”.

And the Potency [1]?
The Potency was “inactive”.

And the Potency [2]?
Its Potency is “inactive”.

What about the Potency [3] of the same compound?
The Potency was “inactive”.

And the Potency [4]?
The Potency was “inactive”.

And the Potency [5]?
Its Potency is “inactive”.

For `c1ccc(-c2ccccc2-c2ccccc2)cc1`, which Potency [13] is on record?
Its Potency is “inactive”.

And the Potency [2]?
The Potency was “inactive”.

What about the Potency [3] of the same compound?
Its Potency is “inactive”.

And the Potency [4]?
Its Potency is “inactive”.

And the Potency [5]?
The Potency was “inactive”.

With `CCN(CC)CCO[C@H]1CC[C@@]2(C)C(=CC[C@@H]3[C@@H]2CC[C@]2(C)C(=O)CC[C@@H]32)C1` as the compound, how does the max activation [10] read?
Its max activation is 3.39%.

And the Potency [7]?
The Potency was 7.94 µM (active).

With `COc1cc([C@@H]2c3cc4c(cc3[C@H](O)[C@H]3COC(=O)[C@H]23)OCO4)cc(OC)c1OC` as the compound, how does the Potency [1] read?
The Potency was “inactive”.

What about the Potency [2] of the same compound?
Its Potency is “inactive”.

What about the Potency [3] of the same compound?
Its Potency is “inactive”.

What about the Potency [4] of the same compound?
The Potency was “inactive”.

What about the Potency [5] of the same compound?
The Potency was “inactive”.

With `CC(C)c1nnc2ccc(-c3ocnc3-c3cc(F)ccc3F)cn12` as the compound, how does the Potency [2] read?
The Potency was “inactive”.

What about the Potency [3] of the same compound?
The Potency was “inactive”.

And the Potency [4]?
Its Potency is “inactive”.
